Test results from publication PMC4552634, “A New Set of Chemical Starting Points with Plasmodium falciparum Transmission-Blocking Potential for Antimalarial Drug Discovery” (PLoS ONE, 2015).
About 3,200 (25%) of roughly 13,000 compounds showed an effect of 50% or more. This is one part of the list.

test system: P. falciparum stage V gametocytes; parameters: BacTiter-Glo ATP luminescence viability of purified stage V gametocytes in 384-well plates, per cent inhibition versus DMSO; conditions: 48 h, 5 µM; inhibitor

Structure (SMILES)	% Inhibition
CC(=O)Nc1ncc(C(=O)Nc2cccc(-c3ccc(-c4nc5cc(C(F)(F)F)ccc5[nH]4)s3)c2)s1 [TCMDC-136915]	15.71%
N=C(N)NCCCN(Cc1ccccc1)c1ccc(Cl)cc1 [TCMDC-131839]	47.9%
Cc1nc(-c2ccccc2)nc(N2CCN(C(=O)c3ccco3)CC2)c1Cc1ccccc1F [TCMDC-124778]	-3.417%
Cc1nc(Nc2ccc(C)c(Cl)c2)c2c(C)noc2n1 [TCMDC-125162]	15.95%
CN1CCC(Oc2ccc(CN3CC[C@H](NC(=O)c4ccc(Cl)c(Cl)c4)C3)c3ccccc23)C1 (stereo partly drawn) [TCMDC-140271]	51.75%
COc1cccc(OC2CCN(C(=O)c3ccc(-c4ccc(N5CCCC5=O)cc4C)cc3)CC2)c1 [TCMDC-136524]	29.3%
CC(=O)c1ccc(NC(=O)Nc2ccc(N(C)c3ccnc(NC4CC4)n3)cc2)cc1 [TCMDC-138767]	82.68%
Cc1cc(N2CCOCC2)nc(Nc2ccc(NC(=O)c3cccc4ccccc34)cc2)n1 [TCMDC-124962]	3.103%
O=C(N[C@@H](CC1CCCCC1)C(=O)NC1CCCCCC1)c1ccc(O)c(-c2ccc(Cl)c(Cl)c2)c1 [TCMDC-140847]	37.48%
CCCN(CCC)S(=O)(=O)c1ccc(C(=O)N2CCC(C(=O)OCC)CC2)cc1 [TCMDC-139301]	16.88%
COc1ccc(Nc2ncc(Cl)c(Nc3cccnc3C(N)=O)n2)cc1N1CCN(C)CC1 [TCMDC-134163]	97.54%
Cc1ccc(C(=O)Nc2cc(S(=O)(=O)N3CCCC3)ccc2OCC(F)(F)F)cc1 [TCMDC-124325]	-29.62%
COc1cc2nc(N3CCC(CNC(=O)c4ccc(NC(=O)c5ccc(Cl)cc5)cc4)CC3)nc(N)c2cc1OC [TCMDC-138712]	79.48%
CCN(CC)CCCCNc1cc(-c2[nH]c(-c3c(Cl)cccc3Cl)nc2-c2ccc3cc(OC)ccc3c2)ccn1 [TCMDC-141249]	85.02%
CC(=O)c1ccccc1C(=O)N1CCOc2ccc(C(O)C(c3ccccc3)c3ccccc3)cc2C1 (centres unmarked) [TCMDC-124667]	-12.26%
CC[C@H](C)CNC(=O)c1cncc(-c2cccc(CN3CCC(N4CCCC4)CC3)c2)c1 [TCMDC-134226]	16.8%
CS(=O)(=O)n1c(CN2CCN(c3ncc(C(F)(F)F)cc3Cl)CC2)nc2ccccc21 [TCMDC-134291]	88.45%
CC(C)C(C)(C#N)NC(=O)CSc1nc2ccc([N+](=O)[O-])cc2s1 (stereo not drawn) [TCMDC-123610]	79.56%
CC(=O)Nc1ccc(CN2CCN(C(c3ccc(F)cc3)c3ccc(F)cc3)CC2)cc1 [TCMDC-124045]	16.43%
Cc1cccc2nc(-c3cccc(-c4cccc(NC(=O)Cc5ccc[n+]([O-])c5)c4)c3)[nH]c12 [TCMDC-136992]	24.81%
CC(C)c1sc(N2CCN(C)CC2)nc1C(=O)NCCc1ccc(Br)cc1 [TCMDC-134294]	2.102%
CCNc1cc(C(=O)N[C@@H](Cc2ccccc2)[C@H](O)CNC2CCC(C(C)(C)C)CC2)cc(N2CCCC2=O)c1 (stereo partly drawn) [TCMDC-138903]	47.86%
CC(Oc1ccc(Cl)cc1Cl)c1nc(-c2ccc(NC(=O)c3ccco3)cc2)no1 (centres unmarked) [TCMDC-124355]	-1.611%
O=S(=O)(NCCN1CCCC1)c1ccc(-c2cccc(CNCc3ccc(F)cc3)c2)cc1 [TCMDC-132407]	38.56%

Structure (SMILES)	% Inhibition
O=C(NCCCCCN1CCC(c2c[nH]c3ccccc23)CC1)Nc1cccc(Cl)c1 [TCMDC-139167]	82.38%
c1ccc(CN2CCC(NCc3ccccc3-c3cccc(CNCc4ccc5c(c4)OCO5)c3)CC2)cc1 [TCMDC-140474]	47.21%
COc1cc(C)nc2ccc(NC(=O)COCC(=O)Nc3ccc4nc(C)cc(OC)c4c3)cc12 [TCMDC-139461]	62.71%
CS(=O)(=O)c1ccc(CNCc2ccc(-c3ccc(-c4nc5cc(C(F)(F)F)ccc5[nH]4)s3)cc2)cc1.O=C(O)C(F)(F)F [TCMDC-132906]	-5.935%
O=C(NCCCCN1CCC(c2ccc3c(c2OCCOCCO)CCCC3)CC1)c1ccc(-c2ccc(C(F)(F)F)cc2)cc1 [TCMDC-138762]	96.11%
O=C(NCC1CCC(C(=O)NCCc2ccc(Cl)c(Cl)c2)CC1)c1ccc(O)c(-c2ccc(Cl)c(Cl)c2)c1 (stereo not drawn) [TCMDC-140893]	30.85%
Cc1cnc(-c2ccc(NC(=O)N3CCc4cc5nccc(N6CCN7CCC[C@H]7C6)c5cc43)c3ccccc23)o1 [TCMDC-140052]	-7.754%
Cc1c(Cl)cccc1S(=O)(=O)N1CCCCC(c2ccc(C(F)(F)F)cc2)=N1 [TCMDC-134534]	-14.43%
O=C(/C=C/c1ccc(Cl)cc1)NCCCCCN1CCCN(C(=O)Nc2cccc(Cl)c2)CC1 [TCMDC-136102]	-54.14%
Cc1cccc(Cl)c1Nc1nnc(-c2cccc(C(=O)NC[C@@H]3CC[C@H]4C[C@@H]3C4(C)C)c2)o1 [TCMDC-135040]	-14.01%
CC(C)C[C@H](NC(=O)c1cc2ccccc2s1)C(=O)N[C@H]1CCN(Cc2ccc(OC3CCN(C)C3)c(Cl)c2)C1 (stereo partly drawn) [TCMDC-140293]	19.83%
NC1=NC2(CCCCC2)N(Cc2ccc(Cl)c(Cl)c2)C(N)=N1 [TCMDC-136304]	-26.78%
CN(C)CC(=O)Nc1cccc(Nc2nccc(NCC(O)c3ccccc3)n2)c1 (centres unmarked) [TCMDC-136472]	19.31%
COc1ccc(CNCc2ccc(-c3cccc(-c4nc5ccc(C(F)(F)F)cc5[nH]4)c3)cc2)cc1 [TCMDC-132731]	-22.42%
O=S(=O)(NCCN1CCCC1)c1ccc(-c2cccc(CNCc3ccccc3)c2)s1 [TCMDC-132216]	86.1%
Oc1c(Cl)cc(Nc2nccc(Nc3ccc(Oc4ccccc4)cc3)n2)cc1Cl [TCMDC-138588]	-66%
Cn1nc(-c2ccc(NC(=O)Nc3ccc4ccccc4c3)c(F)c2)c2cnc(NCCN3CCOCC3)nc21 [TCMDC-141561]	17%
CCn1c(CN2CCN(Cc3ccccc3)CC2)nc2cc(NC(=O)c3cccs3)ccc21 [TCMDC-125164]	1.939%
Cc1cc(N2CCC(N(C)C)C2)nc(Nc2ccc(Cl)cc2)n1 (centres unmarked) [TCMDC-137011]	-3.517%
CC(C#N)Cc1ccc(-c2cnc(N)c3cc(-c4ccnc(N)n4)ccc23)cc1 (centres unmarked) [TCMDC-134547]	15.83%
CNCCNCc1ccc(-c2ccc(-c3nc4ccc(C(F)(F)F)cc4[nH]3)cc2)cc1 [TCMDC-132833]	32.25%
COc1ccc2nccc([C@@H](O)CN3CCC(NCc4ccc5cccc(O)c5n4)CC3)c2n1 [TCMDC-140748]	43.79%
O=C(CCN1C(=O)c2ccccc2C1=O)N1CCN(CC=Cc2ccccc2)CC1 [TCMDC-125744]	5.299%
